# According to PubChem BioAssay (NCI):
# Several values for one entry are separate records, joined by “and”; a condition that tells them apart may be missing. Identical values can stand only once. This is part of a sample that, as a whole, favours compounds with a hit. Of some 83,000 tested, about 20% had one in any assay.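 Single-dose data. Exposure time 48 hours. Values below 10 considered active.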 Activity calls are given as the source filed them.
# Experiments:
# Experiment in all cases: NCI-60 one-dose screen, 48 h (100 = growth as untreated, 0 = no growth, -100 = all killed)
# Conditions in all cases: 10 µM unless noted
# DU-145 prostate = test system: DU-145 prostate
# K-562 leukemia = test system: K-562 leukemia
# MALME-3M melanoma = test system: MALME-3M melanoma
# MDA-MB-231 breast = test system: MDA-MB-231 breast
# RXF 393 renal = test system: RXF 393 renal
# SF-268 CNS = test system: SF-268 CNS
# SF-295 CNS = test system: SF-295 CNS
# SF-539 CNS = test system: SF-539 CNS
# UACC-257 melanoma = test system: UACC-257 melanoma
# M14 melanoma = test system: M14 melanoma
# HCT-15 colon = test system: HCT-15 colon
# HT29 colon = test system: HT29 colon
# SNB-75 CNS = test system: SNB-75 CNS
# SNB-19 CNS = test system: SNB-19 CNS
# U251 CNS = test system: U251 CNS
# PC-3 prostate = test system: PC-3 prostate
# SK-MEL-5 melanoma = test system: SK-MEL-5 melanoma
# UACC-62 melanoma = test system: UACC-62 melanoma
# LOX IMVI melanoma = test system: LOX IMVI melanoma
# SK-MEL-28 melanoma = test system: SK-MEL-28 melanoma
Compound,growth (DU-145 prostate),growth (K-562 leukemia),growth (MALME-3M melanoma),growth (MDA-MB-231 breast),growth (RXF 393 renal),growth (SF-268 CNS),growth (SF-295 CNS),growth (SF-539 CNS),growth (UACC-257 melanoma),growth (M14 melanoma),growth (HCT-15 colon),growth (HT29 colon),growth (SNB-75 CNS),growth (SNB-19 CNS),growth (U251 CNS),growth (PC-3 prostate),growth (SK-MEL-5 melanoma),growth (UACC-62 melanoma),growth (LOX IMVI melanoma),growth (SK-MEL-28 melanoma)
O=S(=O)(Oc1ccc(-c2cn3ccsc3n2)cc1)c1cccc(C(F)(F)F)c1,103% (inactive),96.9% (inactive),91.3% (inactive),101% (inactive),100% (inactive),110% (inactive),98.3% (inactive),101% (inactive),99.6% (inactive),101% (inactive),96.8% (inactive),107% (inactive),102% (inactive),96.4% (inactive),100% (inactive),97.9% (inactive),98.3% (inactive),81.3% (inactive),112% (inactive),99.6% (inactive)
CN1CCN(Cc2ccc(/C=N/Nc3ccnc4cc(Cl)ccc34)cc2)CC1,75.1% (inactive),4.76% (active),94.5% (inactive),71.5% (inactive),74.6% (inactive),99.8% (inactive),90% (inactive),64.7% (inactive),111% (inactive),96.9% (inactive),38.2% (inactive),42.5% (inactive),99% (inactive),98.2% (inactive),84.6% (inactive),75.8% (inactive),94.3% (inactive),104% (inactive),15.3% (inactive),98% (inactive)
CC[C@]12C=CCN3CC[C@]4(C(=C(C(=O)OC)C1)Nc1cc5c(cc14)[C@@H]1[C@H](O5)[C@@H](O)[C@@]4(CC)CC(C(=O)OC)=C5Nc6cc(O)ccc6[C@@]56CCN1C46)C32 (stereo not given in full),22% (inactive),3.36% (active),19.3% (inactive),21% (inactive),-40.2% (active),6.98% (active),8.14% (active),4.2% (active),21.8% (inactive),15.7% (inactive),-44.6% (active),4.53% (active),-2.38% (active),23.4% (inactive),8.74% (active),20.8% (inactive),-41.5% (active),19% (inactive),-83.8% (active),17.4% (inactive)
CCS(=O)(=O)Nc1ccc(C(=O)CC2(O)C(=O)Nc3ccccc32)cc1 (stereo not given),109% (inactive),93.5% (inactive),90.1% (inactive),99.6% (inactive),115% (inactive),97.3% (inactive),102% (inactive),96.1% (inactive),103% (inactive),105% (inactive),100% (inactive),113% (inactive),69.2% (inactive),101% (inactive),105% (inactive),92.4% (inactive),99.8% (inactive),96.9% (inactive),94.6% (inactive),109% (inactive)
O=C1c2ccccc2C23C(=C(c4cncnc4)c4ccccc42)CCCN13 (stereo not given),101% (inactive),102% (inactive),94.7% (inactive),101% (inactive),104% (inactive),91.6% (inactive),95.9% (inactive),102% (inactive),108% (inactive),98.6% (inactive),104% (inactive),101% (inactive),85.3% (inactive),93.4% (inactive),102% (inactive),88.8% (inactive),98.7% (inactive),88.2% (inactive),76.1% (inactive),101% (inactive)
COc1cccc2c1C=CC1(O2)Oc2cccc(OC)c2C=C1C (stereo not given),31.5% (inactive),8.28% (active),60.4% (inactive),0.892% (active),-18.2% (active),55.3% (inactive),6.46% (active),-9.43% (active),73.9% (inactive),1.02% (active),24.9% (inactive),6.27% (active),-8.19% (active),22.8% (inactive),16.8% (inactive),31.4% (inactive),24.6% (inactive),13.1% (inactive),24.5% (inactive),58.4% (inactive)
N#Cc1nc(-c2ccc(Cl)cc2)oc1N1CCC(S(=O)(=O)N2CCOCC2)CC1,105% (inactive),101% (inactive),99.2% (inactive),94.7% (inactive),99.8% (inactive),96.6% (inactive),102% (inactive),93.6% (inactive),108% (inactive),107% (inactive),105% (inactive),98% (inactive),94.2% (inactive),92.2% (inactive),102% (inactive),95.4% (inactive),98.1% (inactive),94.1% (inactive),81.7% (inactive),101% (inactive)
CS(=O)(=O)c1ccc(/C(=N/N=C(N)N)c2ccc(F)cc2)cc1,106% (inactive),25.1% (inactive),97.4% (inactive),105% (inactive),86.1% (inactive),78.9% (inactive),71% (inactive),99.5% (inactive),76.9% (inactive),67.2% (inactive),74.9% (inactive),91.5% (inactive),94.6% (inactive),63% (inactive),67.2% (inactive),73.9% (inactive),82.8% (inactive),74.6% (inactive),54.4% (inactive),95.5% (inactive)
COc1cc(-c2nc(-c3ccccc3)[nH]c2-c2ccnc(NCCCNS(=O)(=O)c3ccc(C(F)(F)F)cc3)n2)ccc1Cl,52.6% (inactive) and 59.5% (inactive),18% (inactive) and 23.5% (inactive),102% (inactive) and 62.4% (inactive),57% (inactive) and 55.8% (inactive),18.5% (inactive) and 16.3% (inactive),37.9% (inactive) and 49% (inactive),13.4% (inactive) and 22.6% (inactive),65.6% (inactive) and 55.5% (inactive),64.2% (inactive) and 51.2% (inactive),18.7% (inactive),14.3% (inactive) and 22.5% (inactive),43.9% (inactive) and 17.9% (inactive),58.6% (inactive) and 67.5% (inactive),57.1% (inactive) and 54.1% (inactive),40.7% (inactive) and 39.8% (inactive),15.4% (inactive) and 20.3% (inactive),22.4% (inactive) and 52.3% (inactive),56% (inactive) and 44.9% (inactive),18.1% (inactive) and 47.6% (inactive),63.1% (inactive) and 44.4% (inactive)
CN1CCN(CC#CCn2c3c(c4ccccc42)C[C@]2(C)[C@H]4CC=C5[C@@H]6CC(C)(C)CC[C@]6(C(=O)N6CCOCC6)CC[C@@]5(C)[C@]4(C)CC[C@H]2C3(C)C)CC1,64.8% (inactive),-23% (active),83.3% (inactive),43.1% (inactive),68.4% (inactive),83.5% (inactive),99.3% (inactive),73.9% (inactive),102% (inactive),87.7% (inactive),28.4% (inactive),12.3% (inactive),88.9% (inactive),83% (inactive),43.4% (inactive),56.7% (inactive),95.7% (inactive),103% (inactive),-46.1% (active),92.1% (inactive)
Cc1ccc(OCc2occc2C(=O)N2CCOCC2)cc1,103% (inactive),98.9% (inactive),102% (inactive),109% (inactive),99.8% (inactive),97.5% (inactive),96.3% (inactive),100% (inactive),116% (inactive),99.3% (inactive),100% (inactive),108% (inactive),81.8% (inactive),99.8% (inactive),103% (inactive),107% (inactive),100% (inactive),97.9% (inactive),108% (inactive),110% (inactive)
N#Cc1cccc(-c2cc(-c3ccc4c(c3)OCCO4)[nH]n2)c1,34.7% (inactive),13.6% (inactive),36.1% (inactive),42% (inactive),32.4% (inactive),61% (inactive),27.1% (inactive),25% (inactive),71.1% (inactive),7.59% (active),23.2% (inactive),11.2% (inactive),10.6% (inactive),36.6% (inactive),30.2% (inactive),39.7% (inactive),12.1% (inactive),41.7% (inactive),46% (inactive),55.9% (inactive)
COc1ccc2c(c1)c(/C=N/Nc1ccnc3cc(Cl)ccc13)cn2C,-93.3% (active),-48.1% (active),-77.2% (active),-82.8% (active),-81.1% (active),-67.1% (active),-84.4% (active),-82.9% (active),-84.2% (active),-72% (active),-85.3% (active),-44.8% (active),-91.2% (active),-68.1% (active),-80.1% (active),-83.8% (active),-95% (active),-57.7% (active),-78.7% (active),-85.2% (active)
NC1C2CCC1CN(c1cnc(C(=O)Nc3cc(F)cc4cccnc34)cn1)C2 (stereo not given),71.2% (inactive),3.9% (active),49.5% (inactive),39.4% (inactive),61.6% (inactive),73.5% (inactive),76.3% (inactive),64.6% (inactive),98.3% (inactive),48.4% (inactive),6.16% (active),22.7% (inactive),46.4% (inactive),69.7% (inactive),60.1% (inactive),61.4% (inactive),93.2% (inactive),78.9% (inactive),26.3% (inactive),63.5% (inactive)
CN1CCN(c2ccc(Nc3nc(NCCCNS(=O)(=O)c4cccc5ccccc45)c4sccc4n3)cc2)CC1,-6.73% (active),5.72% (active),-91.6% (active),-29% (active),-87.1% (active),-24.1% (active),-71.8% (active),-92.1% (active),-89% (active),-81.9% (active),-32.8% (active),-62.1% (active),-36.9% (active),35.7% (inactive),-74.4% (active),29.1% (inactive),-95.3% (active),-61% (active),-85.2% (active),-80.9% (active)
CC(C)(C)c1cc(NC(=O)Nc2ccc(-c3cn4c5c(sc4n3)CCc3c[nH]cc3-5)cc2)no1,32.6% (inactive),1.04% (active),0.464% (active),30.3% (inactive),-24.4% (active),32.7% (inactive),-56.5% (active),-4.46% (active),32.3% (inactive),6.95% (active),5% (active),-66% (active),-12.9% (active),21.7% (inactive),-14.6% (active),21.9% (inactive),19.1% (inactive),49.9% (inactive),-22.5% (active),23.1% (inactive)
O=C(CCCCCCN1CC(=O)N2[C@@H](c3cccs3)c3[nH]c4ccccc4c3C[C@H]2C1=O)NO,90.2% (inactive),64.7% (inactive),27.2% (inactive),93.7% (inactive),89.3% (inactive),101% (inactive),96.9% (inactive),73.8% (inactive),66.9% (inactive),84.3% (inactive),96.1% (inactive),78.9% (inactive),73% (inactive),78.1% (inactive),76.5% (inactive),86.2% (inactive),74.8% (inactive),5.39% (active),68.4% (inactive),70.2% (inactive)
Cn1cc(-c2cc3ncnc(Nc4ccc(CC(=O)Nc5nc(C(C)(C)C)cs5)cc4)c3s2)cn1,38% (inactive),16.2% (inactive),55.9% (inactive),45.6% (inactive),26.4% (inactive),56.2% (inactive),69.6% (inactive),29.1% (inactive),79.1% (inactive),41.5% (inactive),26.6% (inactive),49.9% (inactive),50.9% (inactive),94.5% (inactive),66% (inactive),41.4% (inactive),53% (inactive),40.3% (inactive),26.3% (inactive),68.9% (inactive)
